Assay outcomes as filed in PubChem BioAssay.
Hits are enriched below; roughly 3.6% of the tested compounds scored in any of these assays.
IMPase Li inh – membrane-permeable IMPase blocker, potentiated with lithium; 210,000 compounds, 0.35% hits; AID 1457; Potency, µM (highest dose often 59.4 µM), without a hit: at the highest dose activity, negative = IMPase inhibition, actives largely listed as inhibitors; CHO-M1 cells, IP1 TR-FRET (IP-One), carbachol + lithium;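 further: IP1 builds up when IMPase is blocked and the TR-FRET signal falls; plate controls were basal vehicle for no effect and high inhibitor control for full effect; nearly all actives have a fitted effect of over 50% in size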
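Concentration–response in CHO-M1 cells, lithium-potentiated; 30 min at 37C. IP1 detected by competitive TR-FRET after 10 min lysis at RT. Hill-fitted AC50.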
GCN5L2 inh – blocks human GCN5L2 histone acetyltransferase; GCN5L2 HAT assay, ThioGlo1 CoA-SH fluorescence; Potency, µM (doses to about 58.9 µM), inactives show at the top dose activity change, negative = inhibition, hits mostly inhibitors; 390,000 compounds, 0.21% hits; Q92830; AID 504327; further: on the % scale 0 is the no-effect control and ±100 the full control effect
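qHTS, 1536-well. 20nM enzyme, pH 7.5 HEPES/EDTA/Tween-20 buffer; 15 min compound preinc., RT. Start: 75uM H3(1-25), 70uM AcCoA, 50uM ThioGlo1. Read Ex340/Em540 at t=0 (autofluorescence flag) and t=20 min.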
NPSR antag – neuropeptide S receptor (human) antagonism, cAMP | Q6W5P4 | CHO-NPSR cells, cAMP TR-FRET, antagonist mode | Potency, µM (top dose mostly 38.3 µM), for the others: at the top dose activity change, negative = inhibition, most hits filed as inhibitors | 220,000 compounds, 1% hits | AID 1461; further: on the % scale 0 is the no-effect control and ±100 the full control effect; nearly all actives have a fitted effect of over 50% in size
Target sequence (Q6W5P4 whole entry, looked up): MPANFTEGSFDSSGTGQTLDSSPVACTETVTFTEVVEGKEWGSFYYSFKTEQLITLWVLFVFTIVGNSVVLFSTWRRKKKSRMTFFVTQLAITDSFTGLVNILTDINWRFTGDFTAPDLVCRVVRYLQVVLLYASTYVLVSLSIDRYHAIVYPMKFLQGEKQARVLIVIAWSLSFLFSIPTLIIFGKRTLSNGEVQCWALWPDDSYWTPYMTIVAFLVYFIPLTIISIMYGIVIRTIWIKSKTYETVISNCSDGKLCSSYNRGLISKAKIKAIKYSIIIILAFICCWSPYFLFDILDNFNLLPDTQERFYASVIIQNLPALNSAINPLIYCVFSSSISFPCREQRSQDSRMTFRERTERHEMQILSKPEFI
Epigenetic derep – epigenetic control regulation, reporter derepression; murine LDR cells, GFP reporter derepression, 30 h; Potency, µM (series often up to 53.9 µM), for inactives: at the highest dose GFP activation, usual class: activators; 280,000 compounds, 0.2% hits; further: % of control where 0% means no effect; nearly all actives have a fitted effect of over 60% in size
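In this reporter-derepression format, murine cells bearing a silenced integrated CMV-GFP locus incubate with test compound (30 h, 37 C), then are washed and imaged; fluorescent objects of 20–120 um count as induced cells.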
Sfp PPTase inh – blocks B. subtilis Sfp PPTase activity; Biochemical Sfp PPTase activity, qHTS; Potency, µM, inactives show largest response in the series, negative = inhibition, hits mostly inhibitors; 310,000 compounds, 3.5% hits; AID 1490;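 further: the enzyme is Sfp with the accession as filed and its product quenches rhodamine fluorescence; 0% = enzyme reaction without inhibitor and -100% = no enzyme wells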
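After 15 min at room temperature with compound, 15 nM Sfp received 5 uM rhodamine-CoA plus 12.5 uM BHQ-2-ybbR (50 mM Hepes pH 7.6, 10 mM MgCl2). Rate came from the fluorescence difference over 30 min, ex 525/em 598 nm.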
KDM4E inh – blocks human JMJD2E demethylase activity; B2RXH2; JMJD2E catalytic domain, FDH-coupled NADH fluorescence (FDH is formaldehyde dehydrogenase); Potency, µM (highest dose often 57.1 µM), for inactives: top-dose activity change, negative = inhibition, usual class: inhibitors; 230,000 compounds, 1.6% hits; AID 2147; active means well fitted inhibition curve with a large enough effect, not every such curve was filed as active; inconclusive means small, poorly fitted or top-dose-only effect, or another doubt; inactive means no such curve, though single readings can be large or run the other way;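 further: 0% = wells with enzyme and -100% = buffer wells without enzyme; nearly all actives have a fitted effect of over 50% in size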
Target sequence (B2RXH2 1-337 limits assumed): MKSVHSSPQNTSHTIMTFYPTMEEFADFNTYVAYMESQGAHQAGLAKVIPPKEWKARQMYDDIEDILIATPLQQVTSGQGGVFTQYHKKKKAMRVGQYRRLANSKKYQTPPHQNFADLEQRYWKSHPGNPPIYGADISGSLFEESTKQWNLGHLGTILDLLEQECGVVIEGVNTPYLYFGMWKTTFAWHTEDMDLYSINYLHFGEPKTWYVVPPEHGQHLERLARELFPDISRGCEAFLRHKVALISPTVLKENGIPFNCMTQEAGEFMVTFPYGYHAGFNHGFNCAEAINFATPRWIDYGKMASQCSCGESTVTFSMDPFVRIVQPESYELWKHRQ
The depositor's hits bear a star; ? = inconclusive; . = no result given; [ ] = dose if it differs, or a comment. Unless noted, the call rests on the fitted dose curve; in most records, active means well fitted curve in the direction sought with a large enough effect; inconclusive means small, poorly fitted or top-dose-only effect, or another doubt; inactive means no such curve, though single readings can be large; an effect the other way counts as inactive or inconclusive. Potency means the concentration at half of the fitted maximal effect.

SMILES | IMPase Li inh | GCN5L2 inh | NPSR antag | Epigenetic derep | Sfp PPTase inh | KDM4E inh
COc1ccc(N=C2SCC(c3ccccc3)=NN2C)cc1 | . | -0.5% | 2.3% | 0.5% | -7.4% | -5.6%
CN(C)Cc1c(O)ccc2c(=O)c(-c3ccc(Cl)cc3)coc12 | . | 3.6% | . | . | 2.6% | .
Nc1cc2nsnc2cc1Br | ? | ? | 2.51µM* | -2.2% | 39.8µM* | 20.9%
COc1ccc2nc(NS(=O)(=O)c3ccc(C)cc3)c(Nc3cc(Cl)ccc3OC)nc2c1 | . | -9.7% | . | 25.1µM* | . | .
C=C1C(=O)OC(CCCCCCCC)C1C(=O)O (stereo unspecified) | . | 11.6% | . | . | -7.9% | .
CCOC(=O)Cn1c(=S)[nH]c2c(oc3ccc(Cl)cc32)c1=O | 8.91µM* | -5.8% | ? | -1.0% | ? | 0.5%
C=C1C(=O)[C@@]23[C@H](O)C[C@@H]4C(C)(C)CC[C@H](O)[C@@]4(C)[C@@H]2CC[C@@H]1[C@H]3O | 2.6% | -0.1% | -10.9% | 1.1% | -5.3% | 1.9%
O=[N+]([O-])c1cccc(/C=N/n2c(COc3ccccc3)n[nH]c2=S)c1 | 31.6%[38.3 µM] | -13.5% | -16.7%[46.1 µM] | -2.6% | 56.2µM* | ?
Cc1ccc(-c2c(C#N)c(N)nc3c2CCCCC3)o1 | -5.3%[38.3 µM] | -3.7% | 3.9%[46.1 µM] | 1.7% | 50.1µM* | ?
COc1cccc(Cn2c(=O)cnc3cnc(N(C)C)nc32)c1 | 14.9% | -19.8% | . | . | 31.0% | .
CCOC(=O)C(C)CC(C)C(=O)N1CCOCCOCCN(C(=O)C(C)CC(C)C(=O)OCC)CCOCC1 (stereo unspecified) | -4.6%[38.3 µM] | 22.1% | -6.8%[46.1 µM] | -1.1% | 15.8% | 1.2%
COc1ccc(-c2cc(C(=O)Nc3sc4c(c3C#N)CCCC4)c3ccccc3n2)cc1 | -4.9% | -10.8% | 5.1% | 0.0% | 8.7% | ?
Cc1cc(C)nc(NC(=NCCc2c[nH]c3ccccc23)NC(=O)Nc2ccc(Cl)cc2)n1 | 6.2% | -8.0% | 12.6µM* | -1.1% | 16.5% | -1.9%
COc1ccc2c(c1)c1c(c(=O)n(-c3cccc(C)c3)c(=O)n1Cc1cccc(Cl)c1)n2C | . | 0.2% | . | -3.1% | . | .
COC(=O)c1c(NC(=O)Cc2ccccc2)sc2c1CC(C)(C)NC2(C)C | . | 2.2% | . | . | 28.2µM* | .
CCOC(=O)N1CCc2c(sc3c2c(=O)n(-c2ccc(CC)cc2)c(=O)n3CC(=O)c2ccc(F)cc2)C1 | . | 0.0% | . | 2.4% | . | .
COc1ccc(N2CCN(c3oc(COc4ccccc4)nc3C#N)CC2)cc1 | 10.9% | -9.4% | ? | 1.0% | 14.1% | -6.9%
CSCC[C@H](NC=O)C(=O)N[C@@H](CC(C)C)C(=O)N[C@@H](Cc1ccccc1)C(=O)O | . | -2.0% | . | . | . | .
COC(=O)c1ccc2[nH]c(C)cc(=O)c2c1 | 19.1%[38.3 µM] | -10.0% | -4.2%[46.1 µM] | -0.7% | 16.6% | ?
CCCn1c2ccccc2c2nnc(SCc3[nH]c(=O)[nH]c3C(=O)CCCCC(=O)OCC)nc21 | 6.2% | 20.9% | 4.3% | 7.2% | 25.1µM* | -16.8%
O=C1CC(c2ccco2)Cc2nc(N3CCc4ccccc4C3)ncc21 (stereo unspecified) | 10.3%[38.3 µM] | -2.8% | -14.6%[46.1 µM] | 0.0% | 25.1µM* | -6.0%
CNC(=S)NNC(=O)c1ccc(=O)n(Cc2ccc(Cl)cc2Cl)c1 | -9.1% | -4.3% | -9.0% | 7.7% | 14.1% | -8.8%
O=C1COc2ccc(S(=O)(=O)N3CCCC3)cc2N1 | . | -1.9% | . | . | 6.6% | .
O=C1CSC(=S)N1/N=C/c1c(F)cccc1F | . | 0.0% | . | . | ? | .
Cc1nc2ccccc2c(=O)n1Cc1ccco1 | . | 3.2% | -8.3% | 3.8% | 8.3% | 13.6%
SMILES | IMPase Li inh | GCN5L2 inh | NPSR antag | Epigenetic derep | Sfp PPTase inh | KDM4E inh
Cc1cc(Br)cc2c1N(Cc1ccccc1OC(C)C)C(=O)C2=O | . | ? | . | 1.5% | . | .
Cc1cccc(Oc2nc3c(C)cccn3c(=O)c2/C=C(\C#N)c2nc3ccccc3[nH]2)c1 | . | -0.2% | . | 7.08µM* | . | .
C=CCNCCCCOc1cccc(Br)c1 | 26.0% | -0.8% | -1.2% | -1.0% | 44.7µM* | ?
Cc1[nH]nc2c1C(c1ccc(-c3ccc(Cl)cc3)o1)C(C#N)=C(N)O2 (stereo unspecified) | 1.8% | -5.2% | -25.0% | ? | -18.4% | -24.9%
Cc1c(Cc2ccccc2)sc(N)c1C(N)=O | -3.0%[38.3 µM] | -8.5% | ? | 0.0% | 39.8µM* | -12.2%
Cc1ccccc1-n1c(C)nnc1SCc1cc(=O)oc2ccc3ccccc3c12 | 4.5% | -2.8% | -23.8% | 0.0% | 79.4µM* | ?
Cc1ccc(C2CC(=O)Oc3cc(C)c(Cl)cc32)cc1 (stereo unspecified) | 3.7% | -7.9%[88.6 µM] | . | -1.5% | ? | .
CCOc1ccc2cc(-c3nnc(Nc4ccccc4F)s3)c(=O)oc2c1 | . | -0.9% | . | 3.55µM* | . | .
CCC1CCCCC1 | . | -10.0% | . | . | 13.2% | .
CNC(=S)NNC(=O)c1cccn(Cc2ccc(Cl)cc2Cl)c1=O | -0.4%[38.3 µM] | 0.562µM* | -1.8%[46.1 µM] | -0.9% | -3.0% | ?
S=C(Nc1ccc(Oc2ccccc2)cc1)N1CCOCC1 | . | -18.6% | . | . | -8.2% | .
COC(=O)c1ccccc1-c1ccc(/C=N/NC(N)=O)o1 | . | -3.6% | 3.7% | -1.1% | 4.8% | ?
CC(C)C[C@H](NC(=O)[C@@H]1Cc2ccccc2CN1C(=O)OC(C)(C)C)C(=O)NCC1CCC(C(=O)O)CC1 (stereo partly specified) | . | -25.7% | -2.8% | -3.9% | 28.9% | 25.1µM*
O=C(NC(=S)Nc1cccc2cnccc12)c1ccccc1 | -3.4% | 29.1% | -25.2% | -1.8% | 44.7µM* | 7.3%
CC(C)c1ccc(S(=O)(=O)/N=C2/C=C(Sc3ncn[nH]3)C(=O)c3ccccc32)cc1 | 45.9% | ? | 10µM* | -1.0% | 2µM* | 0.6%
Cc1onc(C(=O)Nc2sc3c(c2C(N)=O)CCCC3)c1[N+](=O)[O-] | . | -14.4% | -11.2% | 0.1% | 25.1µM* | -3.6%
C/C=C/C(=O)Nc1cccc(C2=NOC3(C2)C[C@@H](C(N)=O)N(C(=O)c2cc([N+](=O)[O-])cc([N+](=O)[O-])c2)C3)c1 (stereo partly specified) | . | -4.4% | 2.2% | -0.1% | ? | 5.7%
Cc1cc(/C=C2\NC(=O)NC2=O)c(C)n1-c1ccc(N2CCOCC2)cc1 | . | -13.0% | 29.4% | 1.2% | -0.4% | 15.8µM*
COc1ccc(CCn2c(=S)[nH]c3ccc(N4CCOCC4)cc3c2=O)cc1OC | ? | -4.4% | -34.2% | 1.1% | -11.9% | ?
CCN(CC)S(=O)(=O)c1ccc(OC)c(NC(=O)/C=C/c2ccco2)c1 | . | -24.6% | -22.1% | 0.0% | 25.1µM* | -18.9%
